According to PubChem BioAssay AID1159580 (chemical genetic matrix, 2015):
About 2,000 (36%) of roughly 5,500 compounds were called active. About 18% were inconclusive and are not listed. Rule as the data show it: active = normalized growth mostly below about 0.91 (no sharp cut-off); inconclusive = no clear call, values can overlap the other calls; inactive = mostly above about 0.92. The list shows a part of the results.

Assay: chemical genetic growth profiling, strain panel (AID 1159580);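 also: tested at 20 µM; growth read once vehicle control cultures reached saturation at 30 °C; 1 = growth at the plate median or of vehicle wells; lower values mean less growth of the strain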
Conditions: growth OD

Measured: normalized growth

CN(C)CCOC(=O)C(c1ccccc1)C1(O)CCCC1 (centres undefined)
inactive: S. cerevisiae deletion strains, locus YJR075W, strain HOC1, hits give low values 1.01 | S. cerevisiae deletion strains, locus YKL009W, strain mrt4, hits give low values 1.02 | S. cerevisiae deletion strains, locus YKL068W, hits give low values 1.01 | S. cerevisiae deletion strains, locus YKL085W, strain MDH1 (second series), hits give low values 1.04 | S. cerevisiae deletion strains, locus YKL085W, strain MDH1, hits give low values 1.04 | S. cerevisiae deletion strains, locus YKL160W, strain elf1, hits give low values 0.988 | S. cerevisiae deletion strains, locus YKR001C, strain vps1, hits give low values 1.03 | S. cerevisiae deletion strains, locus YKR026C, strain gcn3, hits give low values 0.973 | S. cerevisiae deletion strains, locus YKR091W, strain srl3, hits give low values 0.982 | S. cerevisiae deletion strains, locus YLL001W, strain dnm1, hits give low values 0.957 | S. cerevisiae deletion strains, locus YLL026W, hits give low values 0.985 | S. cerevisiae deletion strains, locus YLL041C, strain sdh2, hits give low values 0.99 | S. cerevisiae deletion strains, locus YLR027C, strain aat2, hits give low values 0.985 | S. cerevisiae deletion strains, locus YLR039C, strain RIC1, hits give low values 1.04 | S. cerevisiae deletion strains, locus YLR058C, strain SHM2, hits give low values 1.01 | S. cerevisiae deletion strains, locus YLR102C, strain apc9, hits give low values 1 | S. cerevisiae deletion strains, locus YLR113W, strain HOG1, hits give low values 1.01 | S. cerevisiae deletion strains, locus YLR221C, strain rsa3, hits give low values 1.03 | S. cerevisiae deletion strains, locus YLR258W, strain gsy2, hits give low values 1.01 | S. cerevisiae deletion strains, locus YLR262C, strain YPT6 (second series), hits give low values 0.995 | S. cerevisiae deletion strains, locus YLR262C, strain YPT6, hits give low values 1.05 | S. cerevisiae deletion strains, locus YLR268W, strain sec22, hits give low values 1.01 | S. cerevisiae deletion strains, locus YLR320W, strain mms22, hits give low values 1.02 | S. cerevisiae deletion strains, locus YLR330W, strain CHS5, hits give low values 1 | S. cerevisiae deletion strains, locus YLR342W, strain FKS1 (second series), hits give low values 0.999 | S. cerevisiae deletion strains, locus YLR342W, strain FKS1, hits give low values 0.958 | S. cerevisiae deletion strains, locus YLR357W, strain rsc2, hits give low values 0.962 | S. cerevisiae deletion strains, locus YLR370C, strain arc18, hits give low values 0.995 | S. cerevisiae deletion strains, locus YLR371W, strain rom2, hits give low values 1.01 | S. cerevisiae deletion strains, locus YLR384C, strain iki3, hits give low values 0.985 | S. cerevisiae deletion strains, locus YLR418C, strain cdc73, hits give low values 1.05 | S. cerevisiae deletion strains, locus YML016C, strain PPZ1, hits give low values 1 | S. cerevisiae deletion strains, locus YML032C, strain rad52, hits give low values 1 | S. cerevisiae deletion strains, locus YML120C, strain ndi1, hits give low values 0.988 | S. cerevisiae deletion strains, locus YML124C, strain tub3, hits give low values 1.01 | S. cerevisiae deletion strains, locus YMR058W, strain fet3, hits give low values 0.991 | S. cerevisiae deletion strains, locus YMR078C, strain ctf18, hits give low values 1.03 | S. cerevisiae deletion strains, locus YMR125W, strain sto1, hits give low values 0.989 | S. cerevisiae deletion strains, locus YMR129W, hits give low values 0.986 | S. cerevisiae deletion strains, locus YMR205C, strain PFK2, hits give low values 0.993 | S. cerevisiae deletion strains, locus YMR223W, strain ubp8, hits give low values 1.02 | S. cerevisiae deletion strains, locus YMR231W, strain pep5, hits give low values 0.975 | S. cerevisiae deletion strains, locus YMR307W, strain GAS1, hits give low values 1.06 | S. cerevisiae deletion strains, locus YNL067W, strain RPL9B, hits give low values 1.02 | S. cerevisiae deletion strains, locus YNL071W, strain lat1, hits give low values 1.01 | S. cerevisiae deletion strains, locus YNL153C, strain GIM3, hits give low values 1.01 | S. cerevisiae deletion strains, locus YNL183C, strain NPR1, hits give low values 0.944 | S. cerevisiae deletion strains, locus YNL209W, strain ssb2, hits give low values 1.02 | S. cerevisiae deletion strains, locus YNL233W, strain BNI4, hits give low values 1.01 | S. cerevisiae deletion strains, locus YNL248C, strain rpa49, hits give low values 1.03 | S. cerevisiae deletion strains, locus YNL250W, strain rad50, hits give low values 1.01 | S. cerevisiae deletion strains, locus YNL271C, strain bni1, hits give low values 1.02 | S. cerevisiae deletion strains, locus YNL298W, strain CLA4, hits give low values 1.03 | S. cerevisiae deletion strains, locus YNL307C, strain MCK1, hits give low values 1.02 | S. cerevisiae deletion strains, locus YNL322C, strain KRE1 (second series), hits give low values 0.985 | S. cerevisiae deletion strains, locus YNL322C, strain KRE1, hits give low values 0.982 | S. cerevisiae deletion strains, locus YNR049C, strain mso1, hits give low values 0.987 | S. cerevisiae deletion strains, locus YNR052C, strain pop2, hits give low values 1.01 | S. cerevisiae deletion strains, locus YOL006C, strain TOP1, hits give low values 1.04 | S. cerevisiae deletion strains, locus YOL012C, strain htz1 1.15 | S. cerevisiae deletion strains, locus YOL147C, strain pex11, hits give low values 1.01 | S. cerevisiae deletion strains, locus YOR001W, strain rrp6, hits give low values 0.97 | S. cerevisiae deletion strains, locus YOR061W, strain CKA2, hits give low values 1.01 | S. cerevisiae deletion strains, locus YOR069W, strain VPS5, hits give low values 1.01 | S. cerevisiae deletion strains, locus YOR070C, strain gyp1, hits give low values 0.997 | S. cerevisiae deletion strains, locus YOR080W, strain dia2, hits give low values 0.981 | S. cerevisiae deletion strains, locus YOR083W, strain WHI5, hits give low values 0.952 | S. cerevisiae deletion strains, locus YOR106W, strain vam3, hits give low values 0.993 | S. cerevisiae deletion strains, locus YOR136W, strain idh2, hits give low values 1.02 | S. cerevisiae deletion strains, locus YOR144C, strain elg1, hits give low values 1.01 | S. cerevisiae deletion strains, locus YOR184W, strain ser1, hits give low values 1.02 | S. cerevisiae deletion strains, locus YOR231W, strain MKK1, hits give low values 0.997 | S. cerevisiae deletion strains, locus YOR265W, strain rbl2, hits give low values 0.998 | S. cerevisiae deletion strains, locus YOR270C, strain vph1, hits give low values 0.957 | S. cerevisiae deletion strains, locus YOR290C, strain snf2, hits give low values 1.02 | S. cerevisiae deletion strains, locus YOR316C, strain cot1, hits give low values 1.02 | S. cerevisiae deletion strains, locus YPL051W, strain arl3, hits give low values 1.02 | S. cerevisiae deletion strains, locus YPL055C, strain LGE1, hits give low values 1.01 | S. cerevisiae deletion strains, locus YPL078C, strain atp4, hits give low values 0.961 | S. cerevisiae deletion strains, locus YPL106C, strain sse1, hits give low values 1.01 | S. cerevisiae deletion strains, locus YPL240C, strain hsp82, hits give low values 1.01 | S. cerevisiae deletion strains, locus YPL241C, strain CIN2, hits give low values 0.988 | S. cerevisiae deletion strains, locus YPL256C, strain CLN2, hits give low values 0.984 | S. cerevisiae deletion strains, locus YPR119W, strain clb2, hits give low values 1.01 | S. cerevisiae deletion strains, locus YPR141C, strain kar3, hits give low values 1.03 | S. cerevisiae deletion strains, locus YPR163C, strain tif3, hits give low values 1.02 | S. cerevisiae deletion strains, locus YPR167C, strain met16, hits give low values 1.01 | S. cerevisiae deletion strains, strain wtn01, hits give low values 1.01 | S. cerevisiae strains, strain wild type, hits give low values 1
